# PubChem BioAssay AID743149 (Broad Institute, 2013)
# Measured potencies and affinities stand elsewhere. Active and inactive are the calls of the source. No rule for the calls is given here.
# Test: cytotoxicity in OV-90 ovarian cancer cells, dose response, PAX8 inhibitor project, cell-based, plate reader, dry powder, SA8 (AID 743149)
# Conditions: series mostly up to 35 µM
row,SMILES,outcome
1,CCCC#Cc1ccc([C@@H]2[C@@H](C#N)N(S(=O)(=O)c3cccc(F)c3)[C@H]2CO)cc1,inactive
2,COc1cccc(C#Cc2ccc([C@@H]3[C@H](C#N)N(C(=O)c4ccccn4)[C@H]3CO)cc2)c1,inactive
3,COc1ccc(S(=O)(=O)Nc2ccc3c(c2)CC(=O)N([C@@H](C)CO)C[C@@H](C)[C@@H](CN(C)Cc2ccc(-c4ccccc4)cc2)O3)cc1,inactive
4,N#C[C@H]1[C@@H](c2ccc(C3=CCCC3)cc2)[C@@H](CO)N1C(=O)NC1CCCCC1,inactive
5,Cc1ccccc1OCC(=O)Nc1cccc(C(=O)O)c1,inactive
6,N#C[C@@H]1[C@H](c2ccc(C#CC3CCCC3)cc2)[C@H](CO)N1C(=O)Nc1ccc(F)cc1,inactive
7,O=C(C[C@H]1CC[C@H]2[C@@H](COC[C@@H](O)CN2S(=O)(=O)c2cccc(Cl)c2)O1)Nc1ccc(-c2ccccc2)cc1,inactive
8,C[C@H](CO)N1C[C@H](C)[C@@H](CN(C)S(=O)(=O)c2ccc(Cl)cc2)OCCCC[C@H](C)Oc2ccc(NS(=O)(=O)c3ccccc3)cc2C1=O,inactive
9,O=C(Nc1ccc(OCC(F)(F)C(F)F)c(C(F)(F)F)c1)c1ccccc1O,inactive
10,N#C[C@@H]1[C@@H](c2ccc(C3=CCCCC3)cc2)[C@@H](CO)N1C(=O)NC1CCCCC1,inactive
11,O=C(NCCc1ccccc1)c1ccc2c(c1)OCCCO2,inactive
12,CCCC#Cc1ccc([C@H]2[C@@H](CO)N(C(=O)C3CCCCC3)[C@H]2C#N)cc1,inactive
13,COc1ccccc1C#Cc1ccc([C@@H]2[C@@H](C#N)N(C(=O)C3CCCCC3)[C@H]2CO)cc1,inactive
14,C[C@@H]1CN([C@H](C)CO)C(=O)CCCn2nncc2CO[C@H]1CN(C)Cc1ccc(Oc2ccccc2)cc1,inactive
15,C[C@H](CO)N1C[C@H](C)[C@@H](CN(C)Cc2ccc(-c3ccccc3)cc2)Oc2ccc(NS(=O)(=O)c3ccccc3)cc2CC1=O,inactive
16,O=C1/C(=C/c2ccccc2)SC(=S)N1CC(=O)N1CCCCC1c1cccnc1 (stereo unspecified),inactive

row,SMILES,outcome
1,C[C@H](CO)N1C[C@H](C)[C@H](CN(C)C(=O)Nc2ccc(-c3cccs3)cc2)OCc2cnnn2CCCC1=O,inactive
2,N#C[C@@H]1[C@@H](c2ccc(C#Cc3ccccc3F)cc2)[C@H](CO)N1C(=O)C1CCCCC1,inactive
3,C[C@H](CO)N1C[C@H](C)[C@@H](CN(C)S(=O)(=O)c2ccc(-c3ccccc3)cc2)OCc2cn(nn2)CCCC1=O,inactive
4,O=C1/C(=C/c2ccccc2F)SC(=S)N1CC(=O)N1CCCCC1c1cccnc1 (stereo unspecified),inactive
5,C[C@H](CO)N1C[C@H](C)[C@@H](CN(C)Cc2ccc(-c3ccccc3)cc2)Oc2ccc(NC(=O)C3CC3)cc2CC1=O,inactive
6,O=C(CN1C(=O)c2ccccc2S1(=O)=O)c1ccccc1Cl,inactive
7,COc1cccc(C#Cc2ccc([C@@H]3[C@@H](C#N)N(C(=O)C4CCCCC4)[C@H]3CO)cc2)c1,inactive
8,CCN(CC(=O)Nc1c(F)cccc1F)C(=O)c1cc(S(=O)(=O)N(C)C)ccc1N1CCCC1,inactive
9,COc1cccc(C#Cc2ccc([C@H]3[C@@H](CO)N(C(=O)C4CCCC4)[C@H]3C#N)cc2)c1,inactive
10,O=C1/C(=C/c2cccc(Br)c2)SC(=S)N1CCC(=O)N(CCO)c1ccccc1,inactive
11,Cc1ccc(S(=O)(=O)Nc2ccc3c(c2)C(=O)N([C@H](C)CO)C[C@@H](C)[C@H](CN(C)Cc2ccc(C(F)(F)F)cc2)OCCCC[C@H](C)O3)cc1,inactive
12,N#C[C@H]1[C@@H](c2ccc(C#Cc3cccc(F)c3)cc2)[C@@H](CO)N1C(=O)C1CCCC1,inactive
13,COCC(=O)N1[C@H](CO)[C@H](c2ccc(-c3cccnc3)cc2)[C@@H]1C#N,inactive
14,C[C@@H]1CN([C@H](C)CO)C(=O)CCCn2cc(nn2)CO[C@H]1CN(C)C(=O)Nc1ccc(-c2cccs2)cc1,inactive
15,O=C(CN1C(=O)c2ccccc2S1(=O)=O)c1ccc(Cl)cc1Cl,inactive
